Here are results for seven sequences from PMC7862700, “An all-to-all approach to the identification of sequence-specific readers for epigenetic DNA modifications on cytosine”.

Common to all, as to assay: DAPPL (digital affinity profiling via proximity ligation, sequencing); 10 mM Tris-HCl pH 7.5, 50 mM NaCl, 1 mM DTT, 4% glycerol, room temperature, 30 min; GST-TFs on glutathione beads, 16-mer random dsDNA library, 0.1% formaldehyde crosslink after washing; high values mean tight binding
One assay deals with T1, FEV (Homo sapiens, UniProt Q99581 1-238).
T1 sequence: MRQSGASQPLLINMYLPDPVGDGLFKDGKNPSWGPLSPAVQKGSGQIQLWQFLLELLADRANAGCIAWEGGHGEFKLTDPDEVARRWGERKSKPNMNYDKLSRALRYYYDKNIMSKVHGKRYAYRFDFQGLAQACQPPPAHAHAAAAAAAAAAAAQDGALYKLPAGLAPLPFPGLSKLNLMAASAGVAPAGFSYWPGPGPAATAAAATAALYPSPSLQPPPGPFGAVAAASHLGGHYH
As to conditions: protein: recombinant; tags: N-terminal GST; dsDNA, one strand shown. An outline of the steps:
(§1)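 In yeast, human transcription factors were expressed with a GST fusion, then pulled down on glutathione beads and given DNA barcodes. Pooled with a tag-only sample, they were exposed to 200 nmole of a 16-mer random double-stranded DNA library (Tris/NaCl/DTT/glycerol buffer, room temperature, 30 min), washed, crosslinked with 0.1% formaldehyde, proximity-ligated using BsaI/T4 ligase for 1 h at 37 °C, PCR-amplified and read on an Illumina NextSeq500. Each hexamer's frequency of reads for a factor, divided by the matching frequency for the tag-only sample, gives the binding signal.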

The next assay concerns the target ETV5 (Homo sapiens, UniProt P41161 1-510). To be noted: protein: recombinant; tags: N-terminal GST; dsDNA, one strand shown. Put shortly: as §1
A further assay has as its target HSF1 (Homo sapiens, UniProt Q00613 1-529). As to conditions: protein: recombinant; tags: N-terminal GST; chain copies: 3; dsDNA, one strand shown. Put shortly:
as §1

Another assay addresses T2, SPIC (Homo sapiens, UniProt Q8N5J4 1-248).
T2 sequence: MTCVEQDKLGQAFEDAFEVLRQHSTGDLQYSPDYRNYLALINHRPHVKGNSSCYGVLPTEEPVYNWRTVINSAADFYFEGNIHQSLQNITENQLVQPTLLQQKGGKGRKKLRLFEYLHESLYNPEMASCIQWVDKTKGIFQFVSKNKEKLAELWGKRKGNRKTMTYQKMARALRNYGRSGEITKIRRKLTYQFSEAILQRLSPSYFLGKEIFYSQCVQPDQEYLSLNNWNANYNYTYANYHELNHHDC
To be noted: protein: recombinant; tags: N-terminal GST; dsDNA, one strand shown. Put shortly:
as §1

The next assay concerns the target ELF4 (Homo sapiens, UniProt Q99607 1-663). As to conditions: protein: recombinant; tags: N-terminal GST; dsDNA, one strand shown. Put shortly:
as §1

For the next assay, the target named is T3, ELK4 (Homo sapiens, UniProt P28324-2 1-405).
T3 sequence: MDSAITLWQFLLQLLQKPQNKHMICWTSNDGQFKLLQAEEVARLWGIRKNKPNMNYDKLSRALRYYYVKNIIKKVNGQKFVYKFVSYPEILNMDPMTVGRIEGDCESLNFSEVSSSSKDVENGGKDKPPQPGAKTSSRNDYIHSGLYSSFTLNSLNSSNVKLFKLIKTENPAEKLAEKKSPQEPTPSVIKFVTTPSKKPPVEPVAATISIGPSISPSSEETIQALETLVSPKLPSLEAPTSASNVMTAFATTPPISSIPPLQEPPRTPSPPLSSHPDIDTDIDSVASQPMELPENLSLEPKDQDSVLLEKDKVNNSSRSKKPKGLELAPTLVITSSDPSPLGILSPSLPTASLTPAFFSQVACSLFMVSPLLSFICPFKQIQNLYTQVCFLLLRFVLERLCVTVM
To be noted: protein: recombinant; tags: N-terminal GST; dsDNA, one strand shown. Put shortly: as §1

Another assay addresses T4, ETV2 (Homo sapiens, UniProt O00321 1-342).
T4 sequence: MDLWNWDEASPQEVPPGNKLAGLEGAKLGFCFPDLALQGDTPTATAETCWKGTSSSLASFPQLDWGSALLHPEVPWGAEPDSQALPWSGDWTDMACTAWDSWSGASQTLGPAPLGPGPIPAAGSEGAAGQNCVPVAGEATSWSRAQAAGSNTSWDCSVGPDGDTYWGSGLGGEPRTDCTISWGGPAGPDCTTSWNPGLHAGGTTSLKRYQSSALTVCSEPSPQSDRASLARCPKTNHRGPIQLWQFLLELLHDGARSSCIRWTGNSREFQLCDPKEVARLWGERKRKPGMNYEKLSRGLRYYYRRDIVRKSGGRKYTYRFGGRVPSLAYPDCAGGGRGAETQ
To be noted: protein: recombinant; tags: N-terminal GST; dsDNA, one strand shown. An outline of the steps:
as §1

A further assay addresses T5, ELF3 (Homo sapiens, UniProt P78545 1-371).
T5 sequence: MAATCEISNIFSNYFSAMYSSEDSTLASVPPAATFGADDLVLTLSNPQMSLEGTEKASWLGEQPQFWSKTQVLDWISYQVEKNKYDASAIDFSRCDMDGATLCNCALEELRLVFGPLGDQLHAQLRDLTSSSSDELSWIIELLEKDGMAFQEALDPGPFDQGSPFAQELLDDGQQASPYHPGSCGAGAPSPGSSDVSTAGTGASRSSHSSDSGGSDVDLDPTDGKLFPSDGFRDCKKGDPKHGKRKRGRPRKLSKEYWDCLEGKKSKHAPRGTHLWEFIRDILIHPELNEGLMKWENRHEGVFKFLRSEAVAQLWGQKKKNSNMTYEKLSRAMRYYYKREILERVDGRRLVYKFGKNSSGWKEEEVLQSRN
To be noted: protein: recombinant; tags: N-terminal GST; dsDNA, one strand shown. Put shortly: as §1

A further assay has as its target CRX (Homo sapiens, UniProt O43186 1-299). To be noted: protein: recombinant; tags: N-terminal GST; dsDNA, one strand shown. Put shortly: as §1
A further assay has as its target ETV1 (Homo sapiens, UniProt P50549 1-477). To be noted: protein: recombinant; tags: N-terminal GST; dsDNA, one strand shown. Put shortly:
as §1

ETV5, sequence (P41161 whole entry): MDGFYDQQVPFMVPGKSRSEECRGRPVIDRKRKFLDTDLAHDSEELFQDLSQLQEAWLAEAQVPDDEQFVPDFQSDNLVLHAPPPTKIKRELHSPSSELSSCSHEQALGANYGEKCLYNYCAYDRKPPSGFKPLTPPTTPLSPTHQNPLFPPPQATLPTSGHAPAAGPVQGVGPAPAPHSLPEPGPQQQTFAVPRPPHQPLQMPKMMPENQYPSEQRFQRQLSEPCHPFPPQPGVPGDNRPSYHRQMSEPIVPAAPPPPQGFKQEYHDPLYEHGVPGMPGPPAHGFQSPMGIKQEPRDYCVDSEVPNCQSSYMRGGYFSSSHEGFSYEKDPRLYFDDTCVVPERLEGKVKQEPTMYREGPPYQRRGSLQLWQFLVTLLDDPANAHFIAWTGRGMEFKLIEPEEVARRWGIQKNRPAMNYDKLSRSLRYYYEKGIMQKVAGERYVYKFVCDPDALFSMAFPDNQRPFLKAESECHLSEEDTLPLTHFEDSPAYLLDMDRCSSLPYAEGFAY
CRX, sequence (O43186 whole entry): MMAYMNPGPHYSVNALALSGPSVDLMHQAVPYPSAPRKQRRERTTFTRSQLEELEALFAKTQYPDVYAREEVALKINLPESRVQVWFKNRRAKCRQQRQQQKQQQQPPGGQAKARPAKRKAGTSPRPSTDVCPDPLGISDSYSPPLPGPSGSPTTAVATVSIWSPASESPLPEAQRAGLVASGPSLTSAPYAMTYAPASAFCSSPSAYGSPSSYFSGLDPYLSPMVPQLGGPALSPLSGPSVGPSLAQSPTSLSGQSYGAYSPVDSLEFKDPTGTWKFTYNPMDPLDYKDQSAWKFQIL
ELF4, sequence (Q99607 whole entry): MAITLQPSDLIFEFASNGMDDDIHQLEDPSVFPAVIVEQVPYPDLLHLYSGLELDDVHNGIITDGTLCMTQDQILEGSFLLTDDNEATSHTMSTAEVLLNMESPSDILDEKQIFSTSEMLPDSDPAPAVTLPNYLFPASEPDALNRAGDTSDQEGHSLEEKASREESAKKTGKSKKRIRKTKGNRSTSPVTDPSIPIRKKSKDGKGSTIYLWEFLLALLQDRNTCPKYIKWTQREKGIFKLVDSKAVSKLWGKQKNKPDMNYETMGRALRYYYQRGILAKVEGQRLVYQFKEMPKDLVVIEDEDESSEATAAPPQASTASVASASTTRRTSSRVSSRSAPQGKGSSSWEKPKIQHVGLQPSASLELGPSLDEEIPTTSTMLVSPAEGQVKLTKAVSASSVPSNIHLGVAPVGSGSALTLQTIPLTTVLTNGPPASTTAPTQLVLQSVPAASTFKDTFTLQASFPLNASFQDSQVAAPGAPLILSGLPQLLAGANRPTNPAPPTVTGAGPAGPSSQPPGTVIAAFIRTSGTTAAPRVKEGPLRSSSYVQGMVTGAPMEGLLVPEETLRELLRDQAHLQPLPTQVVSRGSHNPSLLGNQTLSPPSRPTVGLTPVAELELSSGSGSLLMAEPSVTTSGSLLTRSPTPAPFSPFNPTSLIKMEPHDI
ETV1, sequence (P50549 whole entry): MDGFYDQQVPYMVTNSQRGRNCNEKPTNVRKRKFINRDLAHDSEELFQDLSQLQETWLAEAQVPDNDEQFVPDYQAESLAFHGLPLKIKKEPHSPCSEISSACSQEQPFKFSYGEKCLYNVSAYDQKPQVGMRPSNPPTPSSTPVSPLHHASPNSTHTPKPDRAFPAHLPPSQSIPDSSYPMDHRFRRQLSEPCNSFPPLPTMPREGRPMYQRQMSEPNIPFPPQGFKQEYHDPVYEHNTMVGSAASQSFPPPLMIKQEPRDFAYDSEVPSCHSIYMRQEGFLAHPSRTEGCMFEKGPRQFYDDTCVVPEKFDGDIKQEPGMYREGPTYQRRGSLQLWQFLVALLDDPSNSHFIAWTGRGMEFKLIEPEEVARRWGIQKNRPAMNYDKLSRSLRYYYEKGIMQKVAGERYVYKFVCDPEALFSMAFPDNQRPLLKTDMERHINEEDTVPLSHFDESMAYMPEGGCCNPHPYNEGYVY
HSF1, sequence (Q00613 whole entry): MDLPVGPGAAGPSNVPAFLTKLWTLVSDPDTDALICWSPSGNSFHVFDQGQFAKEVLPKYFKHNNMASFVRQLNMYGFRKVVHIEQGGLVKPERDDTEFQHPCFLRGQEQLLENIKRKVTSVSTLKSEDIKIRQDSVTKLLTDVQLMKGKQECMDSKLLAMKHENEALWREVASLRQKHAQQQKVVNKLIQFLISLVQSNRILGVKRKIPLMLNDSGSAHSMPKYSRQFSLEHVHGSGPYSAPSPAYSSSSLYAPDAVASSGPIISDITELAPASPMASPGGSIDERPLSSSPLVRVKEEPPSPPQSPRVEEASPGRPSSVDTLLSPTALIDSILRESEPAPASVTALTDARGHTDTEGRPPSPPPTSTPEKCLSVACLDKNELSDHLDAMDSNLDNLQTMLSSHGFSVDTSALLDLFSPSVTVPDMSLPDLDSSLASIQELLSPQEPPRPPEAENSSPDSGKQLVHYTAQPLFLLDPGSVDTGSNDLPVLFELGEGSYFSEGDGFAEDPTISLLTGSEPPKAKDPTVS

For TATAAC, the binding signal is 1.26 fold enrichment (6-mer frequency, TF over GST control) in the assay with FEV; 1.2 fold enrichment (6-mer frequency, TF over GST control) with ETV5; 1.15 fold enrichment (6-mer frequency, TF over GST control) with HSF1; 1.2 fold enrichment (6-mer frequency, TF over GST control) in the assay with SPIC; 1.2 fold enrichment (6-mer frequency, TF over GST control) in the assay with ELF4; 1.17 fold enrichment (6-mer frequency, TF over GST control) in the assay with ELK4. The binding signal was 1.1 fold enrichment (6-mer frequency, TF over GST control) with ETV2; 1.25 fold enrichment (6-mer frequency, TF over GST control) in the assay with ELF3; 1.43 fold enrichment (6-mer frequency, TF over GST control) with CRX; 1.25 fold enrichment (6-mer frequency, TF over GST control) in the assay with ETV1.

Turning to CATTAC, the binding signal with FEV was 1.12 fold enrichment (6-mer frequency, TF over GST control); with ETV5 it was 1.13 fold enrichment (6-mer frequency, TF over GST control); with HSF1, 1.02 fold enrichment (6-mer frequency, TF over GST control); in the assay with SPIC, 1.05 fold enrichment (6-mer frequency, TF over GST control); in the assay with ELF4, 1.1 fold enrichment (6-mer frequency, TF over GST control); in the assay with ELK4, 1.17 fold enrichment (6-mer frequency, TF over GST control). The binding signal with ETV2 was 1.22 fold enrichment (6-mer frequency, TF over GST control); with ELF3, 1.08 fold enrichment (6-mer frequency, TF over GST control); in the assay with CRX, 1.18 fold enrichment (6-mer frequency, TF over GST control); in the assay with ETV1, 1.18 fold enrichment (6-mer frequency, TF over GST control).

Regarding TACTGC, the binding signal was 1.24 fold enrichment (6-mer frequency, TF over GST control) with FEV; 1.32 fold enrichment (6-mer frequency, TF over GST control) in the assay with ETV5; 1.1 fold enrichment (6-mer frequency, TF over GST control) with HSF1; 1.29 fold enrichment (6-mer frequency, TF over GST control) with SPIC; 1.22 fold enrichment (6-mer frequency, TF over GST control) in the assay with ELF4; 1.17 fold enrichment (6-mer frequency, TF over GST control) in the assay with ELK4. In addition, the binding signal is 1.09 fold enrichment (6-mer frequency, TF over GST control) with ETV2; 1.34 fold enrichment (6-mer frequency, TF over GST control) with ELF3; 1.17 fold enrichment (6-mer frequency, TF over GST control) with CRX; 1.08 fold enrichment (6-mer frequency, TF over GST control) with ETV1.

ATTCCC: the binding signal with FEV is 1.42 fold enrichment (6-mer frequency, TF over GST control); with ETV5, 1.44 fold enrichment (6-mer frequency, TF over GST control); with HSF1, 1.61 fold enrichment (6-mer frequency, TF over GST control); with SPIC it was 1.41 fold enrichment (6-mer frequency, TF over GST control); with ELF4, 1.47 fold enrichment (6-mer frequency, TF over GST control); with ELK4, 1.24 fold enrichment (6-mer frequency, TF over GST control). Also, the binding signal in the assay with ETV2 is 1.42 fold enrichment (6-mer frequency, TF over GST control); with ELF3, 1.35 fold enrichment (6-mer frequency, TF over GST control); with CRX, 1.57 fold enrichment (6-mer frequency, TF over GST control); with ETV1, 1.4 fold enrichment (6-mer frequency, TF over GST control).

With CGACTT, the binding signal is 2 fold enrichment (6-mer frequency, TF over GST control) with FEV; 1.65 fold enrichment (6-mer frequency, TF over GST control) with ETV5; 1.57 fold enrichment (6-mer frequency, TF over GST control) in the assay with HSF1; 1.65 fold enrichment (6-mer frequency, TF over GST control) with SPIC; 1.69 fold enrichment (6-mer frequency, TF over GST control) with ELF4; 1.97 fold enrichment (6-mer frequency, TF over GST control) in the assay with ELK4. Also, the binding signal is 1.72 fold enrichment (6-mer frequency, TF over GST control) with ETV2; 1.7 fold enrichment (6-mer frequency, TF over GST control) with ELF3; 1.74 fold enrichment (6-mer frequency, TF over GST control) in the assay with CRX; 1.72 fold enrichment (6-mer frequency, TF over GST control) with ETV1.

On to CCCTAA, for which the binding signal with FEV is 1.18 fold enrichment (6-mer frequency, TF over GST control); with ETV5, 1.28 fold enrichment (6-mer frequency, TF over GST control); with HSF1, 1.29 fold enrichment (6-mer frequency, TF over GST control); with SPIC, 1.24 fold enrichment (6-mer frequency, TF over GST control); with ELF4, 1.28 fold enrichment (6-mer frequency, TF over GST control); in the assay with ELK4, 1.28 fold enrichment (6-mer frequency, TF over GST control). Also, the binding signal with ETV2 is 1.23 fold enrichment (6-mer frequency, TF over GST control); in the assay with ELF3, 1.25 fold enrichment (6-mer frequency, TF over GST control); in the assay with CRX it was 1.71 fold enrichment (6-mer frequency, TF over GST control); with ETV1, 1.23 fold enrichment (6-mer frequency, TF over GST control).

For the sequence TTTACG, the binding signal was 1.26 fold enrichment (6-mer frequency, TF over GST control) in the assay with FEV; 1.28 fold enrichment (6-mer frequency, TF over GST control) with ETV5; 1.32 fold enrichment (6-mer frequency, TF over GST control) in the assay with HSF1; 1.24 fold enrichment (6-mer frequency, TF over GST control) with SPIC; 1.32 fold enrichment (6-mer frequency, TF over GST control) with ELF4; 1.29 fold enrichment (6-mer frequency, TF over GST control) in the assay with ELK4. Further, the binding signal with ETV2 was 1.33 fold enrichment (6-mer frequency, TF over GST control); with ELF3 it was 1.28 fold enrichment (6-mer frequency, TF over GST control); in the assay with CRX, 1.62 fold enrichment (6-mer frequency, TF over GST control); with ETV1, 1.32 fold enrichment (6-mer frequency, TF over GST control).
